Bioassay records: PubChem, National Center for Advancing Translational Sciences (NCATS)
Compounds with a hit are over-represented: about 3.1% of the library has one in this group of screens.
Nrf2 block: Nrf2 qHTS screen for inhibitors | A549 ARE-Fluc reporter, luciferase luminescence, 18-24 h | Potency, µM (titrated, usually from 46 µM), for inactives: top-dose activity change, negative = inhibition, usual class: inhibitors | 2.1% of 360,000 active; also: % is scaled to controls: 0 for no effect and ±100 for the full control effect; nearly all actives have a fitted effect of over 60% in size
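Concentration-response testing used A549 ARE_Fluc cells at 5000 cells/well. Following an 18-24 h compound incubation, viability was read by fluorescence (Ex 405/Em 525) and luciferase output by luminescence.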
TrxR1 substrate: qHTS Assay for Substrates of Mammalian Selenoprotein Thioredoxin Reductase 1 (TrxR1): qHTS; Thioredoxin reductase 1, cytoplasmic (Rattus norvegicus), O89049; purified TrxR1 substrate turnover, NADPH consumption readout; Potency, µM (top dose mostly 114 µM), for inactives: at the highest dose activity change, negative = substrate turnover; 0.01% of 390,000 active; AID 588456, 2011; also: % is scaled to controls: 0 for no effect and ±100 for the full control effect; nearly all actives have a fitted effect of over 50% in size
Target sequence (O89049 whole entry, looked up): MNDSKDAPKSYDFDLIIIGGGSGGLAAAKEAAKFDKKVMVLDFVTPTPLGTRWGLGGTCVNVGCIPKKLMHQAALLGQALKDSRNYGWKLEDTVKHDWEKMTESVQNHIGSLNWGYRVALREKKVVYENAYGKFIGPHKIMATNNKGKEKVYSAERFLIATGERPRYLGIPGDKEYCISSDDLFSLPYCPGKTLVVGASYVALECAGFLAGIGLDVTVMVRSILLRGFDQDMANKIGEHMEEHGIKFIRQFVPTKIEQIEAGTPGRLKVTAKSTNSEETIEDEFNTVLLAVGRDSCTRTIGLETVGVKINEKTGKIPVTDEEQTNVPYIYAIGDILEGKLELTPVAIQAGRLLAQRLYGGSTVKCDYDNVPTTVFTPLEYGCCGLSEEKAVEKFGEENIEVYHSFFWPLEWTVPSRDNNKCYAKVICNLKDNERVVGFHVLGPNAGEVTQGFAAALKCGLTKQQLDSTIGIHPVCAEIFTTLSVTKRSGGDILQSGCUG
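Rat TrxR1, dispensed at 90 nM, was prereduced with 400 uM NADPH (final) for 5 min at ~22 deg C, then incubated with compound 15 min before 400 uM selenite. A first-read NADPH fluorescence drop versus no-compound background flagged substrates.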
TrxR1 inh: qHTS Assay for Inhibitors of Mammalian Selenoprotein Thioredoxin Reductase 1 (TrxR1): qHTS. Thioredoxin reductase 1, cytoplasmic (Rattus norvegicus), O89049. recombinant rTrxR1, NADPH fluorescence consumption, selenite substrate. Potency, µM (top dose mostly 114 µM), for the others: top-dose activity change, negative = inhibition, actives largely listed as inhibitors. 1% of 390,000 active; also: % is scaled to controls: 0 for no effect and ±100 for the full control effect; nearly all actives have a fitted effect of over 65% in size
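Rat TrxR1 (90 nM in the dispensed reagent) was pre-reduced with 400 uM NADPH for 5 min at room temperature, then incubated with compound for 15 min. After 400 uM selenite was added, NADPH fluorescence (Ex 340/Em 450 nm) was followed for 8 min.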
Mito fusion act: qHTS Assay for Small Molecule Inhibitors of Mitochondrial Division or Activators of Mitochondrial Fusion; Potency, µM (series often up to 46.1 µM), for the others: top-dose growth rescue (activation), most hits filed as activators; 0.23% of 320,000 active; S. cerevisiae fusion-defective mutant growth rescue, CellTiterGlo 48 h; also: % of control where 0% means no effect; nearly all actives have a fitted effect of over 45% in size
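Luminescent cell viability in 1536-well qHTS format served as the measure of rescued growth in ts fusion-mutant S. cerevisiae cultured on non-fermentable YPEG for 48 hours at 37C.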
A549 tox: Nrf2 qHTS screen for inhibitors: counterscreen for cytotoxicity | 0.16% of 390,000 active | A549 ARE-Fluc cells, CellTiter-Fluor viability, 18-24 h | Potency, µM (doses to about 46 µM), for the others: at the top dose activity change, negative = cytotoxicity, hits mostly inhibitors | AID 504648, 2011; also: % is scaled to controls: 0 for no effect and ±100 for the full control effect
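A549 ARE_Fluc cells in 5% FBS OPTI-MEM were exposed to compounds in concentration-response for 18-24 h at 37 deg C. Viability was read by CellTiter-Fluor fluorescence (Ex 405/Em 525) after 30 min, before the luciferase read.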
mIDH1 inhibitor: qHTS for Inhibitors of mutant isocitrate dehydrogenase 1 (IDH1): qHTS; Isocitrate dehydrogenase [NADP] cytoplasmic (Homo sapiens), O75874; IDH1-R132H enzyme, NADPH consumption, diaphorase/resazurin fluorescence; Potency, µM (highest dose often 76.6 µM), for inactives: at the top dose activity change, negative = inhibition, usual class: inhibitors; 0.093% of 390,000 active; also: % is scaled to controls: 0 for no effect and ±100 for the full control effect; nearly all actives have a fitted effect of over 65% in size
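IDH1-R132H (0.5 ug/mL dispensed) in pH 7.5 Tris buffer was preincubated 30 min with compound, then given a substrate mix of 0.016 mM NADPH and 2 mM alpha-KG for 80 min at room temperature; remaining NADPH was read by diaphorase/resazurin fluorescence.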
* hit, by the source's call; ? = inconclusive; / = no result given; [ ] = another dose, or the depositor's remark. Calls follow the shape of the dose curve; as a rule, active = well fitted curve in the direction sought with a large enough effect; inconclusive = small, poorly fitted or top-dose-only effect, or another doubt; inactive = no such curve, though single readings can be large; an effect the other way counts as inactive or inconclusive. Potency is read from the fitted curve at half-maximal effect.

SMILES	Nrf2 block	TrxR1 substrate	TrxR1 inh	Mito fusion act	A549 tox	mIDH1 inhibitor
CC1(c2ccccc2)CC(C)(C)N2C(=O)C3(C(C#N)=C(N)Oc4cc(O)ccc43)c3cccc1c32 (stereo not drawn)	21µM*	-1%	3%	2%	?	?
COc1ccc(-c2csc(NCc3ccco3)n2)cc1C	?	-3%	4%	-1%	-4%	1%
COC(=O)c1ccccc1NC(=O)COc1ccccc1C(=O)Nc1ccccc1	/	3%	30%	/	/	/
Cn1c(=O)c2c(ncn2CC(=O)Nc2cc(Cl)c(Cl)cc2Cl)n(C)c1=O	/	/	/	-2%	/	/
CC(NC(=O)C1CCCC1)c1ccc(Br)cc1 (stereo not drawn)	26µM*	-3%	18%	4%	17%	3%
COc1ccc(-c2cc(C3CC3)nc3sc(C#N)c(N)c23)cc1	?	31%	15%	13µM*	0%	-3%
O=c1c2ccccc2nc(-c2ccccc2O)n1Cc1ccccc1	13%	/	/	/	1%	/
O=C(NC1CCCC1)C(c1ccc(F)cc1)N(Cc1ccc(F)cc1)C(=O)c1ccn[nH]1 (stereo not drawn)	11%	2%[57.1 µM]	3%[57.1 µM]	1%	-2%	10%
Cn1cc(S(=O)(=O)N2CCc3ccccc32)cc1C(=O)Nc1ccc(C(F)(F)F)cc1	?	-11%	6%	/	?	-5%
Clc1cccc(Cl)c1C1Nc2cccc3cccc(c23)N1	9.2µM*	-7%	-4%	-16%	?	0%
CCC(C)NC(=O)c1ccc2c(c1)nc1n2CCCCC1 (stereo not drawn)	/	-2%[57.1 µM]	20%[57.1 µM]	/	-1%	0%
O=C(NCC1CCCO1)c1cccc2c1C(=O)c1ccc(N3CCC(Cc4ccccc4)CC3)cc1S2(=O)=O (stereo not drawn)	21µM*	7%[57.1 µM]	13%[57.1 µM]	/	-8%	-8%
CC(Sc1nc(N)cc(=O)[nH]1)C(=O)Nc1sc2c(c1C#N)CCCC2 (stereo not drawn)	13µM*	3%	13%[57.1 µM]	-2%	-30%	-1%
COc1ccc(-c2c(C)nn3c(C(F)(F)F)cc(C)nc23)cc1OC	/	-4%[57.1 µM]	-5%[57.1 µM]	-1%	2%	-2%
Cc1cccc2c1-c1sc(C(=O)NCCc3ccc(Cl)cc3)cc1CO2	23µM*	76%	59%	/	-12%	-9%
CCc1ccc(CNC(=O)CSc2c3c(nc4ccc(Cl)cc24)CCCC3)cc1	2%	-1%	10%	/	-3%	-5%
O=C(Nc1cccc(S(=O)(=O)N2CCCCC2)c1)c1ccc(Cl)nc1	21µM*	-5%	16%	/	-7%	2%
CCN1CCN(C(=O)/C=C/c2ccc(C(C)C)cc2)CC1	?	-5%	-2%	/	5%	0%
COc1cc(O)c(CC=C(C)C)c(O)c1C(=O)CCc1ccc(O)cc1	26µM*	-8%	4%	-100%	?	-4%
CCCCNS(=O)(=O)c1ccc(S(=O)(=O)NCc2ccncc2)cc1	7.3µM*	10%	14%	1%	-16%	-1%
Clc1ccc(CN(CC2CCCO2)C(c2cccs2)c2nnnn2C2CCCC2)cc1 (stereo not drawn)	12µM*	9%	19%	-4%	-26%	-3%
Cc1cc(C)nc(N2N=C(C(C)(C)C)CC2=O)n1	3%	10%	40µM*	0%	-4%[1.84 µM]	9%
